Our source for the outcome and AC50 values is PubChem BioAssay (EPA / NIEHS).

A short description of test [1]: ATG_GLI_CIS: Attagene CIS-FACTORIAL HepG2 Assay for human Zinc Finger Protein GLI1 (AID 2282945). The following applies: HepG2, Attagene cis-factorial reporter mRNA, GLI element; actives raise or lower the signal. In outline:
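HepG2 cells transiently transfected with cis-promoter multiplexed reporter units report endogenous transcription factor activity. After 24 h chemical exposure, reporter mRNA was quantified by RT-PCR, 6-FAM labelling, HpaI digestion and capillary electrophoresis, with bidirectional fitting against DMSO.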

Test [2] is described as follows: ATG_GRE_CIS: Attagene CIS-FACTORIAL HepG2 Assay for human Glucocorticoid Response Elements (GRE) (AID 2282947). Conditions: HepG2 GRE cis-reporter, Attagene multiplex mRNA; actives raise or lower the signal. In outline:
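HepG2 cells transiently transfected with multiple cis-promoter reporter units measure endogenous TF activity; 24 h compound exposure. Reporter mRNA quantified by RT-PCR, FAM labelling, HpaI digestion and capillary electrophoresis; bidirectional fit vs DMSO baseline.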

Test [3] is described as follows: ATG_ISRE_CIS: Attagene CIS-FACTORIAL HepG2 Assay for human Interferon Regulatory Factor 1 (IRF1) binding to an Interferon-Stimulated Response Element (ISRE) (AID 2282948). Conditions: HepG2 ISRE cis-reporter (Attagene), mRNA transcription readout; actives raise or lower the signal. In outline: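 Transiently transfected HepG2 cells carrying cis-element reporter units, dosed 24 hours. Reporter mRNA quantified by RT-PCR, fluorescent primer extension, HpaI digestion and capillary electrophoresis. Bidirectional fitting relative to DMSO.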

The nature of test [4]: ATG_M_32_CIS: Attagene CIS-FACTORIAL HepG2 Assay for M32 Transcription Factor (Internal Marker) (AID 2282949).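 Further: background control marker of the multiplexed CIS panel rather than a real target.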 The following applies: HepG2 Attagene cis-factorial M32 reporter, mRNA; actives raise or lower the signal. In outline: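 Following 24 h chemical exposure of HepG2 cells transiently expressing cis-promoter reporter constructs, reporter transcript levels were determined by RT-PCR with fluorescent labelling and capillary electrophoresis, then fitted bidirectionally against DMSO.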

Test [5] can be described thus: ATG_M_06_CIS: Attagene CIS-FACTORIAL HepG2 Assay for M06 Transcription Factor (Internal Marker) (AID 2282950). Conditions: HepG2 Attagene CIS-FACTORIAL M06 internal marker reporter; actives raise or lower the signal. In outline:
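Terse: HepG2, transient MRTU transfection (FuGene 6), 24 h dosing; total RNA, oligo(dT) RT, PCR, FAM label, HpaI cut, capillary electrophoresis; bidirectional fit vs DMSO baseline; background-control endpoint.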

The target in test [6] is Hepatocyte nuclear factor 6 (Homo sapiens) (UniProt Q9UBC0). The test can be described thus: ATG_HNF6_CIS: Attagene CIS-FACTORIAL HepG2 Assay for human Hepatocyte Nuclear Factor 6 (HNF6) (AID 2282952). The following applies: HepG2 Attagene cis-factorial HNF6 reporter transcription; actives raise or lower the signal. In outline: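 Reporter mRNA induction or loss in HepG2 after 24 h exposure; transient cis-MRTU transfection; fragments quantified by capillary electrophoresis; bidirectional analysis, DMSO as negative control.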
Hepatocyte nuclear factor 6 (Homo sapiens), sequence (Q9UBC0 whole entry, looked up, the tested form may be a part): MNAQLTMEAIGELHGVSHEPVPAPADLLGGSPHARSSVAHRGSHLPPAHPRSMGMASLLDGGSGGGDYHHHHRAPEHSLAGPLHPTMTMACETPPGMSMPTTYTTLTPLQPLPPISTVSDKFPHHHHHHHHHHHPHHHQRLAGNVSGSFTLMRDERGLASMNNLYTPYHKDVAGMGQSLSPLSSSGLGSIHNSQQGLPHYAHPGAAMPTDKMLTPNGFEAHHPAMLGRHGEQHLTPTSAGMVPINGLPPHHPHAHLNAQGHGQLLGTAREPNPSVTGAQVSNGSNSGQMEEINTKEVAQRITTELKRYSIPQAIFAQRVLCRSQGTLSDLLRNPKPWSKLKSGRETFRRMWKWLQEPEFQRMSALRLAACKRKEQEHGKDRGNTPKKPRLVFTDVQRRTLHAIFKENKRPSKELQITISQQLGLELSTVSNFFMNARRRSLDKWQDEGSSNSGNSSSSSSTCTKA

Test [7] concerns the target Heat shock factor protein 1 (Homo sapiens) (UniProt Q00613). Description: ATG_HSE_CIS: Attagene CIS-FACTORIAL HepG2 Assay for human Heat Shock Transcription Factor 1 (HSE) (AID 2282953). The following applies: HepG2 HSE cis-reporter, Attagene RNA transcription; actives raise or lower the signal. In outline: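 Read-out: fluorescence of reporter-specific RT-PCR fragments separated by capillary electrophoresis. HepG2 carrying transfected cis-element reporter units; 24 h dosing; activity fitted in both directions relative to DMSO baseline.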

Test [8] in a line: ATG_MRE_CIS: Attagene CIS-FACTORIAL HepG2 Assay for human Metal Responsive Element (MRE) (AID 2282954). Conditions: HepG2 MRE cis-reporter transcription, Attagene multiplex; actives raise or lower the signal. In outline:
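HepG2 cells transiently transfected with multiple cis-element reporter units measure endogenous MTF1-driven transcription. After 24 h compound exposure, reporter mRNA is quantified by RT-PCR with 6-FAM labelling, HpaI digestion and capillary electrophoresis; bidirectional fits versus DMSO.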

Test [9] in a line: ATG_PBREM_CIS: Attagene CIS-FACTORIAL HepG2 Assay for human Phenobarbital-responsive Enhancer Module (PBREM) (AID 2282955). The following applies: HepG2 PBREM cis-reporter, Attagene multiplexed transcription; actives raise or lower the signal. In outline: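 HepG2 cells transiently transfected with multiple cis-regulated reporter transcription units; endogenous factor activity at the PBREM element measured as reporter mRNA 24 h after dosing, via RT-PCR and capillary electrophoresis of fluorescent fragments; bidirectional fitting versus DMSO.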

The target in test [10] is Paired box protein Pax-6 (Homo sapiens) (UniProt P26367). The test can be described thus: ATG_Pax6_CIS: Attagene CIS-FACTORIAL HepG2 Assay for human Paired Box 6 (PAX6) (AID 2282956). The following applies: HepG2 CIS-FACTORIAL PAX6 reporter transcription, RNA readout; actives raise or lower the signal. In outline:
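HepG2 cells transiently transfected with cis-promoter-driven multiplexed reporter units sensing endogenous transcription factor activity; 24 h chemical exposure. Reporter mRNA quantified by RT-PCR, 6-FAM labelling, HpaI digestion and capillary electrophoresis; bidirectional fit versus DMSO baseline.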

The nature of test [11]: ATG_PXRE_CIS: Attagene CIS-FACTORIAL HepG2 Assay for human Pregnane X Receptor Element (PXRE) (AID 2282957). Conditions: HepG2 Attagene CIS-FACTORIAL PXRE reporter, mRNA; actives raise or lower the signal. In outline: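 Transiently transfected HepG2 cells were dosed and incubated for 24 h. RNA was then isolated, DNase-treated, reverse-transcribed and reporter sequences amplified. Labeled, HpaI-digested fragments were quantified by capillary electrophoresis against DMSO.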

A short description of test [12]: ATG_RORE_CIS: Attagene CIS-FACTORIAL HepG2 Assay for human RAR-related Orphan Receptor Element (RORE) (AID 2282959). Conditions: HepG2 Attagene cis-factorial RORE reporter, mRNA; actives raise or lower the signal. In outline:
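HepG2 cells transiently transfected with multiple cis-element reporter transcription units, exposed to chemical for 24 h. Reporter mRNA quantified by RT-PCR, 6-FAM primer-extension labeling, HpaI digestion and capillary electrophoresis; bidirectional fit versus DMSO baseline.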

A short description of test [13]: ATG_Sox_CIS: Attagene CIS-FACTORIAL HepG2 Assay for human SRY-box transcription factor (SOX) (AID 2282960). Conditions: HepG2 Attagene cis-factorial SOX reporter, mRNA; actives raise or lower the signal. In outline: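 HepG2 cells transiently transfected with cis-element-driven multiple reporter transcription units, dosed 24 h; reporter mRNA measured by RT-PCR, FAM labelling, HpaI digestion and capillary electrophoresis. Bidirectional fit versus DMSO baseline.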

In test [14] the target is Transcription factor Sp1 (Homo sapiens) (UniProt P08047). The test can be described thus: ATG_Sp1_CIS: Attagene CIS-FACTORIAL HepG2 Assay for human Specificity Protein 1 (Sp1) (AID 2282961). The following applies: HepG2 Sp1 cis-reporter transcription, actives raise or lower the signal. In outline: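 HepG2 cells transiently transfected with multiple reporter transcription units driven by cis-regulatory elements; Sp1-responsive reporter mRNA measured 24 h after dosing by RT-PCR and capillary electrophoresis fluorescence, fitted bidirectionally against DMSO baseline.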
Transcription factor Sp1 (Homo sapiens), sequence (P08047 whole entry, looked up): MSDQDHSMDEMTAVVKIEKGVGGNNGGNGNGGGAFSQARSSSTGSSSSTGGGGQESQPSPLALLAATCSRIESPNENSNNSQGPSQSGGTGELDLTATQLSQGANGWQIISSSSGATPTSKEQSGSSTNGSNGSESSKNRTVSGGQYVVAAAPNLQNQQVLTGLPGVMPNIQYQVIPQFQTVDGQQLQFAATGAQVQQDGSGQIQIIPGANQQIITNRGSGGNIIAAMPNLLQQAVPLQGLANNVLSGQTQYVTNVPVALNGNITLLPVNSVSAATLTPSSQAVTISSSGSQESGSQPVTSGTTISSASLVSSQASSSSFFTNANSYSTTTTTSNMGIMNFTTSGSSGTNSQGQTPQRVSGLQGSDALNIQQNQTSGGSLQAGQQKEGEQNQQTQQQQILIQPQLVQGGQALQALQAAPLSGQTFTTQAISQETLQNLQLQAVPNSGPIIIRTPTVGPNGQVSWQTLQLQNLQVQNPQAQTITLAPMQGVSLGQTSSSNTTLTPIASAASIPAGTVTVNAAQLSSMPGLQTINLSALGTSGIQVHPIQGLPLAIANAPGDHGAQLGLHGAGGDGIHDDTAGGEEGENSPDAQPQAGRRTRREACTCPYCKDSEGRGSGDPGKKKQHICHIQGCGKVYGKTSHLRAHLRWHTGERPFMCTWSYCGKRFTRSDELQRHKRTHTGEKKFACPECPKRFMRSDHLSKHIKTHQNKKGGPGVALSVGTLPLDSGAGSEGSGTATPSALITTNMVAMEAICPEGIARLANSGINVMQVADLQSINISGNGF

Test [15] in a line: ATG_SREBP_CIS: Attagene CIS-FACTORIAL HepG2 Assay for human Sterol Regulatory Element Binding (SREBP) (AID 2282962). Conditions: HepG2 Attagene cis-factorial SREBP reporter, mRNA; actives raise or lower the signal. In outline:
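HepG2 cells transiently transfected with multiplexed cis-promoter reporter units sensing endogenous transcription factors; reporter mRNA measured 24 h after dosing by RT-PCR, 6-FAM labeling, HpaI digestion and capillary electrophoresis. Bidirectional fit versus DMSO.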

The target in test [16] is Signal transducer and activator of transcription 3 (Homo sapiens) (UniProt P40763). Description: ATG_STAT3_CIS: Attagene CIS-FACTORIAL HepG2 Assay for human Signal Transducer and Activator of Transcription 3 (STAT3) (AID 2282963). The following applies: HepG2, Attagene cis-factorial STAT3 reporter transcription; actives raise or lower the signal. In outline: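 HepG2 cells transiently transfected with cis-element-driven multiple reporter transcription units; after 24 h chemical exposure, reporter mRNA measured by RT-PCR, 6-FAM primer-extension labelling, HpaI digestion and capillary electrophoresis. Bidirectional fitting versus DMSO baseline.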
Signal transducer and activator of transcription 3 (Homo sapiens), sequence (P40763 whole entry, looked up): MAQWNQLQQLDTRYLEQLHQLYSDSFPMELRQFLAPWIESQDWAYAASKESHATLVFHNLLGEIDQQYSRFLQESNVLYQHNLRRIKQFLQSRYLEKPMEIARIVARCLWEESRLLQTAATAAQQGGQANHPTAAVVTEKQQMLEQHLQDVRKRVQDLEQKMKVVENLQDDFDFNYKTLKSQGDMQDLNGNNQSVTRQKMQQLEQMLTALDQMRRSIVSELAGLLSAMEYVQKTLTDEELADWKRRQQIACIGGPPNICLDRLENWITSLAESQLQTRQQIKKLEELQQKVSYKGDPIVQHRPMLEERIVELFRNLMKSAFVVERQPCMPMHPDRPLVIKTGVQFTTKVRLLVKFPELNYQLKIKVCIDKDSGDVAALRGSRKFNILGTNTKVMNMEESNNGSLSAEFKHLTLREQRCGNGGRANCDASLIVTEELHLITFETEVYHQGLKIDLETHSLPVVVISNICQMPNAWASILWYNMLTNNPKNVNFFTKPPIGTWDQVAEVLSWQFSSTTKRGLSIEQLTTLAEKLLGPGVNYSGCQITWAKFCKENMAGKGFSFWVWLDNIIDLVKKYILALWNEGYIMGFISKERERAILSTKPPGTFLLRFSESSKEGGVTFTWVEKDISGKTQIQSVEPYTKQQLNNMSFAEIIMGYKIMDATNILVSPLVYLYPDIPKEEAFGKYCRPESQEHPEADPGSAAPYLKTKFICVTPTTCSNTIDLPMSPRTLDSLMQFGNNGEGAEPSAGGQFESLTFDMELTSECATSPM

The nature of test [17]: ATG_TA_CIS: Attagene CIS-FACTORIAL HepG2 Assay for human TA Basal Promoter (AID 2282964). Conditions: HepG2 Attagene CIS-factorial TA basal promoter reporter; actives raise or lower the signal. In outline: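 Transfected HepG2, 24 h compound exposure; RNA → RT-PCR → FAM primer extension → HpaI cut → CE fluorescence. Gain/loss-of-signal fitted against DMSO negative control. Background-control readout.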

A short description of test [18]: ATG_PPRE_CIS: Attagene CIS-FACTORIAL HepG2 Assay for human Peroxisome Proliferator-activated Response Element (PPRE) (AID 2282958). The following applies: HepG2 PPRE cis-element reporter, Attagene transcription factor profiling; actives raise or lower the signal. In outline: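 HepG2 cells transiently transfected with multiplexed cis-element reporter units measure endogenous transcription factor activity. After 24 h compound exposure, reporter mRNA is quantified by RT-PCR, 6-FAM labeling, HpaI digestion and capillary electrophoresis; bidirectional fits are made against DMSO baseline.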

For test [19], the target named is Hypoxia-inducible factor 1-alpha (Homo sapiens) (UniProt Q16665). The test can be described thus: ATG_HIF1a_CIS: Attagene CIS-FACTORIAL HepG2 Assay for human Hypoxia Inducible Factor 1 (HIF1A) (AID 2282951). The following applies: HepG2 Attagene cis-factorial HIF1a reporter transcription; actives raise or lower the signal. In outline:
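HepG2 cells transiently transfected with multiplexed cis-promoter reporter units; reporter mRNA read 24 h after dosing by RT-PCR, 6-FAM primer-extension labelling, HpaI digestion and capillary electrophoresis. Bidirectional fit versus DMSO baseline.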

Values joined by “and” are separate entries in the source; they are usually repeats but may differ in a detail not shown here. Identical values can stand only once. More than one record can exist for a structure, and the calls need not agree. Active and inactive are the calls of the source. How the source made its calls: active means hit-call score of the fitted dose curve at least 0.9, where 1 is the maximum; inactive means score below 0.9.

Hypoxia-inducible factor 1-alpha (Homo sapiens), sequence (Q16665 whole entry, looked up): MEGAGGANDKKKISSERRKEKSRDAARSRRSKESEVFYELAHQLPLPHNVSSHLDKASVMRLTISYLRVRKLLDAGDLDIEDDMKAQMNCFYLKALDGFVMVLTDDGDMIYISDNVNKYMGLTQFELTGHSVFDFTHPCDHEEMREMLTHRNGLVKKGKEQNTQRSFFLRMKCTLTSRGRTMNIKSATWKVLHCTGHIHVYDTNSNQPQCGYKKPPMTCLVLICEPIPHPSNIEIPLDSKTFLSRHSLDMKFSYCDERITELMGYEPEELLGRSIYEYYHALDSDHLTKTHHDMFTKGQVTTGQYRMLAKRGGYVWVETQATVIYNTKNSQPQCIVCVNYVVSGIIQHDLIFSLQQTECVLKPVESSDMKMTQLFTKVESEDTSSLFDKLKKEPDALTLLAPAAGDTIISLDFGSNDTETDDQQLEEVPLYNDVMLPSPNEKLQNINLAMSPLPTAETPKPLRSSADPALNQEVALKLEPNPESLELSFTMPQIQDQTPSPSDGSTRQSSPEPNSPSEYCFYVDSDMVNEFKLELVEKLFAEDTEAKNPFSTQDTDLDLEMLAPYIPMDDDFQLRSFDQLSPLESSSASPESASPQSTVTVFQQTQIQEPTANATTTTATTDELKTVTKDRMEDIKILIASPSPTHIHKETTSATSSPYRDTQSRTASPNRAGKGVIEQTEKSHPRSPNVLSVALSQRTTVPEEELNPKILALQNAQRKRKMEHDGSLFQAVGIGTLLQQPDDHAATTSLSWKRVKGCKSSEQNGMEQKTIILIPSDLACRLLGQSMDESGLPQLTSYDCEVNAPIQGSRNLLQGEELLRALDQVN
Heat shock factor protein 1 (Homo sapiens), sequence (Q00613 whole entry, looked up, the tested form may be a part): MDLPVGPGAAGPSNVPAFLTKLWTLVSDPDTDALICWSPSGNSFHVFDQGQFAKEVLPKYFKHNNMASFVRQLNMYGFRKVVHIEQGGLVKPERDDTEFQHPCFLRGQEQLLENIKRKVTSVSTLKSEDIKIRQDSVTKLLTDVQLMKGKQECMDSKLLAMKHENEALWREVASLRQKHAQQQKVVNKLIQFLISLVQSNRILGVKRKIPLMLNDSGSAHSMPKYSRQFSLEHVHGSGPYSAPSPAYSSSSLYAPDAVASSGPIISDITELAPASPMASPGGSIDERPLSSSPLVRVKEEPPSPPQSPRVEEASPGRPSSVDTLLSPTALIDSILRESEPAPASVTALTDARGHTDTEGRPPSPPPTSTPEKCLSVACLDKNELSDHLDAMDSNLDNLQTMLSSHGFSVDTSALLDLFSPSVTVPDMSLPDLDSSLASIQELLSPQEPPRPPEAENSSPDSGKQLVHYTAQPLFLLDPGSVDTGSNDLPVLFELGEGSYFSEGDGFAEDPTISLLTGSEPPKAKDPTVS
Paired box protein Pax-6 (Homo sapiens), sequence (P26367 whole entry, looked up): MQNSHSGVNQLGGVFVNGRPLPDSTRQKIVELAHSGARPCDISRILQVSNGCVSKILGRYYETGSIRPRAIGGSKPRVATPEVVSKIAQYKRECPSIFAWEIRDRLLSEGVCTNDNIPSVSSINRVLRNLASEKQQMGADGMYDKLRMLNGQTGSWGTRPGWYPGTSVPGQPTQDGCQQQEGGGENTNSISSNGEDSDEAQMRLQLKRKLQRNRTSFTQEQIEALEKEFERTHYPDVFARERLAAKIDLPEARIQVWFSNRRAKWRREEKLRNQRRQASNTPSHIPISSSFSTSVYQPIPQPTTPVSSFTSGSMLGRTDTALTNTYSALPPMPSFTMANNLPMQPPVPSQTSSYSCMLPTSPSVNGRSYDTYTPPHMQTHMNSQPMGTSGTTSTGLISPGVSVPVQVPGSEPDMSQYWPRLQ

For orientation: AC50 means the midpoint of the concentration-response curve, whichever way the signal moves. For `C[C@]12CC[C@@H]3c4ccc(O)cc4CC[C@H]3[C@@H]1CC[C@@H]2O`, the outcome in test [1], in [2], in test [3], in test [4], in [5] and in test [6] was inactive. In addition, the call in test [7], in test [8], in test [9], in test [10], in test [11] and in [12] was inactive. Further, the call in [13], in test [14], in [15], in test [16] and in [17] was inactive. Moreover, the AC50 in [8] was 31.8 µM (active) and 21 µM (active) and 25.8 µM (active); in test [11] it was 5.88 µM (active) [middle of 4 runs]; in test [15], 26.5 µM (active) and 25.8 µM (active).

Take `O=c1cc(-c2ccc(O)cc2)oc2cc(O)cc(O)c12`: the molecule was called inactive in test [1], in test [2], in test [4], in test [5], in test [6] and in [9]. The call in [13], in [14], in [15], in test [16] and in test [17] was inactive. Further, the AC50 was 31 µM (active) in test [3]; 24.9 µM (active) in test [7]; 41.1 µM (active) in [8]; 21.7 µM (active) in [10]; 14 µM (active) in test [11]; 26.7 µM (active) in test [18].

With `CC(C)(C)c1ccc(S)cc1`, the molecule was called inactive in [1], in [2], in test [3], in [4], in test [5] and in [6]. For the same molecule, the molecule was classed as inactive in [7], in test [8], in test [10], in test [12], in [13] and in test [15]. The result in test [16] and in test [17] was inactive. Moreover, the AC50 in [11] is 6.36 µM (active).

Regarding `CC(=O)CCC(=O)O`, the outcome in [1], in test [2], in test [3], in [4], in [5] and in test [6] was inactive. For the same molecule, the molecule was classed as inactive in [8], in [10], in test [12], in test [13], in test [14] and in [15]. Moreover, the molecule was classed as inactive in test [16] and in [17]. Also, the AC50 in test [11] was 63.8 µM (active).

Consider `CCCC1CCOC(C)S1` (stereo not drawn), for which the molecule was called inactive in test [1], in test [2], in test [4], in [5], in test [19] and in test [6]. The molecule was classed as inactive in test [7], in [8], in [10], in [12], in test [13] and in test [14]. The molecule was classed as inactive in test [16] and in test [17]. Besides, in test [11], the AC50 is 54 µM (active).

`Cc1ccncc1`: the molecule was called inactive in [1], in [2], in test [4], in [5], in test [19] and in test [6]. The result in test [7], in test [8], in test [10], in [11], in [12] and in test [13] was inactive. In addition, the result in test [14], in test [15], in test [16] and in test [17] was inactive.

With `Cc1cccc(C)c1`, the outcome in test [1], in test [2], in [4], in test [5], in [19] and in test [6] was inactive. The outcome in test [7], in test [8], in test [9], in test [10], in test [18] and in [12] was inactive. The outcome in [13], in test [14], in test [16] and in test [17] was inactive. The AC50 in test [11] was 34.4 µM (active).

For the molecule `CCCCCCCCCCCCCCCCCC(=O)OCCCCCCCCCCCCCC(C)C`, the molecule was called inactive in test [1], in test [2], in test [4], in test [5], in test [6] and in test [7]. Besides, the outcome in test [8], in test [18], in [12], in test [13], in test [15] and in test [17] was inactive. Also, in test [11], the AC50 is 46.9 µM (active).
